Source: PubChem BioAssay AID1030 (National Center for Advancing Translational Sciences (NCATS), 2008)
Where “and” joins values, the source holds several entries; their conditions need not be identical. Equal values may be shown once. About 16,000 (7.3%) of roughly 220,000 compounds were called active. Roughly 25% stayed inconclusive and do not appear here. The call rests on the fitted dose curve; in most records, active means well fitted inhibition curve with a large enough effect (not every such curve was filed as active); inconclusive means small, poorly fitted or top-dose-only effect, or another doubt; inactive means no such curve, though single readings can be large or run the other way. The entries come from a sample that favours actives as a whole. Where a call stands in place of a potency, no number is given. More than one record can exist for a structure, and the calls need not agree.

target: Aldehyde dehydrogenase 1A1 (Homo sapiens) (UniProt P00352); assay: qHTS Assay for Inhibitors of Aldehyde Dehydrogenase 1 (ALDH1A1); conditions: Purified ALDH1A1, NADH fluorescence, propionaldehyde substrate; series mostly up to 75.3 µM
Potency means the concentration at half of the fitted maximal effect.

Aldehyde dehydrogenase 1A1 (Homo sapiens), sequence (P00352 whole entry, looked up): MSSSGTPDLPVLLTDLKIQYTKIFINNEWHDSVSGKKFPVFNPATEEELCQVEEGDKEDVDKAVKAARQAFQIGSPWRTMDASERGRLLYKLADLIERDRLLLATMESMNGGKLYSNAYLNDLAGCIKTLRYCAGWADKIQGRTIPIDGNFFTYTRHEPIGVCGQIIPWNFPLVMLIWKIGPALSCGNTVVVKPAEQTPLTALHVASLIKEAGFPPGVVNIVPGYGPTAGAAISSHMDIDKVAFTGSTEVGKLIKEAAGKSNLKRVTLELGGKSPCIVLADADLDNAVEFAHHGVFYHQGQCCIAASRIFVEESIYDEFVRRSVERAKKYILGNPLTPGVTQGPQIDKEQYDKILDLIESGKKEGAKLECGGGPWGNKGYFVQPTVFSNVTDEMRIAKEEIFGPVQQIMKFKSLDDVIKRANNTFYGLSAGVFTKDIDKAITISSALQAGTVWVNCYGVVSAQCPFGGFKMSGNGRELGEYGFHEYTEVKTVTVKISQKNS

SMILES | Potency | activity, negative = inhibition
COP(=O)(OC)C(NC(=O)c1ccc(C)cc1)C(Cl)(Cl)Cl (stereo not given) | inactive | 
CCCCC/C=C\C/C=C\C/C=C\C/C=C\CCCCCC(=O)NCCO | inactive and 14.1 µM (active) | 
Fc1ccc(N2CCN(Cc3ccc4c(c3)OCO4)CC2)cc1 | inactive | 
CCCCCCN=C(CC)c1c(O)n(CCCC)c(=O)[nH]c1=O | inactive | 
CCN(CC)CCn1ncc2c(N)ncnc21 |  | 1.51% [at 13.5 µM] (inactive)
OC(CNC1CCCCC1)c1ccccc1 (stereo not given) | inactive | 
O=C(COC(=O)Cc1ccccc1)Nc1ccc(F)cc1 | inactive | 
CCOP(=O)(OCC)C(NC(=O)c1ccc(C)cc1)C(Cl)(Cl)Cl (stereo not given) | inactive | 
COc1ccc(CCn2c(O)c(C=NCCCn3ccnc3)c(=O)[nH]c2=O)cc1OC | inactive | 
N#CC(C#N)=Cc1cc(O)c(O)c([N+](=O)[O-])c1 | inactive and 20 µM (active) | 
CCC1(c2ccccc2)C(=O)NC(=O)N(C)C1=O (stereo not given) | inactive | 
CCC(C)C(=O)O[C@@H]1C[C@@]2(C)C(c3ccoc3)OC(=O)CC23OC2(C)O[C@@]14[C@@]1(C)C(CC(=O)OC)C5(C)CC1(O)C(O)(C5OC(=O)C1(C)OC1C)C(OC(C)=O)[C@@]34O2 (stereo not given in full) | inactive | 
COC1CC(OC2CC[C@@]3(C=O)C4CC[C@]5(C)C(C6=CC(=O)OC6)CC[C@@]5(O)C4CC[C@]3(O)C2)OC(C)C1O (stereo not given in full) | inactive | 
COc1ccc(C2Oc3c(I)c(OC)cc(OC)c3CC2O)cc1OC (stereo not given) | inactive | 
COc1ccc2c3c1OC1CC(O)C=C[C@@]31CCN(C)C2 (stereo not given in full) | inactive | 
CN1C2C=C(N(C(=O)c3ccc(Cl)cc3)c3ccccc3)CC1CC2 (stereo not given) | inactive | 
Cc1ccccc1N1C(=O)NC(=O)/C(=C\c2cc(C)n(C)c2C)C1=O | inactive | 
NC(=O)Nc1cccc(C(F)(F)F)c1 | inactive | 
CCCCC/C=C\C/C=C\C/C=C\C=C\[C@H](CCCC(=O)O)OO | inactive | 
CCN1CCN(C(=O)Cc2coc3cc(C)cc(C)c23)CC1 | inactive | 
O=c1[nH]c(=O)n(-c2ccccc2)c(O)c1C=NC12CN3CN(CN(C3)C1)C2 | inactive | 
Cc1cc(C=C2C(=O)NC(=O)NC2=O)c(C)n1-c1ccncc1 | 14.1 µM (active) | 
CC(=O)NBr | inactive | 
COP(=O)(NS(=O)(=O)c1ccccc1)OC | inactive | 
NCCc1ccc(S(=O)(=O)F)cc1 | inactive | 
CN(C)C(=O)NC(O)C(Cl)(Cl)Cl (stereo not given) | inactive | 
O=c1c2ccccc2nc(-c2ccc(Cl)cc2Cl)n1-c1ccncc1 | inactive | 

SMILES | Potency | activity, negative = inhibition
COc1ccccc1N=Nc1c(O)[nH]c(=S)[nH]c1=O | inactive | 
Cc1noc(C)c1CSc1nc2cc(S(=O)(=O)N3CCOCC3)ccc2o1 | 3.55 µM (active) | 
CC(C)(C)CC(=O)Nc1nnc(SCC(=O)NCc2cccs2)s1 | 17.8 µM (active) | 
CCOc1ccc(CN(CCCl)CCCl)cc1C(=O)OC | inactive | 
CC(C)CCC1(CCN)C(=O)NC(=O)NC1=O |  | 0.154% [at 13.5 µM] (inactive)
C[C@@]12CC[C@H](O)C[C@@H]1CC[C@@H]1[C@@H]2CC[C@@]2(C)[C@@H](C3=CC(=O)OC3)[C@H](O)C[C@]12O |  | 23.8% [at 13.5 µM] (inactive)
CC1=CC(=O)C2=C(C)C[C@H](O)[C@H]3[C@H](C)C(=O)O[C@@H]3C12 (stereo not given in full) | inactive | 
CCCCC#N | inactive | 
O=C(O)CCn1cc(C=C2C(=O)NC(=S)NC2=O)c(-c2cccc(Br)c2)n1 | 10 µM (active) | 
Clc1ccc2nc3c(c(-c4ccccc4)c2c1)CNCC3 | inactive | 
COc1ccc(-c2nn(CCC#N)cc2C(=O)O)cc1 | inactive | 
C[N+]1(C)CCOC(O)(c2ccc(-c3ccc(C4(O)C[N+](C)(C)CCO4)cc3)cc2)C1 (stereo not given) | inactive and 14.1 µM (active) | 
COc1cc(-n2c(=S)[nH]c3ccc(C)cc3c2=O)c(Cl)cc1Cl | inactive | 
Cc1ccc(NN=C2C(=O)OC(C)(C)OC2=O)c(C)c1 | 10 µM (active) | 
C=CCN(CC=C)C(=O)Nc1ccc(OCC)cc1 | inactive | 
N[C@H](Cc1o[nH]c(=O)c1Cl)C(=O)O | inactive | 
CNC(=S)N/N=C1\C2CN3CCN(C2)CC1(c1ccccc1)C3 | inactive | 
CC(C)c1ccc(O)c(CN2CCN(c3ccccc3)CC2)c1 | 2 µM (active) | 
CNC(=O)N(C)c1nnc(C(C)(C)C)s1 | inactive | 
C=CCN1CCC2(C)c3cc(O)ccc3CC1[C@@H]2C (stereo not given in full) | inactive | 
O=C(c1cc(S(=O)(=O)N2CCOCC2)ccc1F)N1CCC2(CC1)OCCO2 | inactive | 
c1ccc2c(c1)[I+]c1ccccc1-2 | inactive | 
CCN(CC)C(=O)c1ccc(NC(=O)c2cc(-n3cnnc3)ccc2Cl)cc1 | 25.1 µM (active) | 
Cc1cccc2c3c(ccc12)C1=C(C(=O)C3=O)C(C)CO1 (stereo not given) | 17.8 µM (active) | 
c1csc(CN2CC3(CCNCC3)C2)n1 | inactive | 
COc1ccc(CN2CCN(c3ccccc3F)CC2)c(OC)c1 | inactive | 
CC(C)N(CC#CCC1(O)c2ccccc2-c2ccccc21)C(C)C | inactive | 

SMILES | Potency | activity, negative = inhibition
COc1ccccc1-n1c(O)c(C=NC2CC2)c(=O)[nH]c1=O | inactive | 
CC(C)(Cc1c[nH]c2ccc(Cl)cc12)NCCOc1ccccc1OCC1CC1 | inactive | 
Nc1ccc(C(=O)N/N=C2/CN3CCC2CC3)cc1 | inactive | 
C[C@@]1([C@@H](NP(=O)(c2ccccc2)c2ccccc2)c2ccccc2)C[C@H]1CCO | inactive | 
COc1ccc(C(=O)CC2C(=O)N(C)C(=O)N(C)C2=O)cc1 | 17.8 µM (active) | 
CCc1nnc(NS(=O)(=O)c2ccc(N=Cc3c(O)n(-c4ccccc4)c(=O)[nH]c3=O)cc2)s1 | inactive | 
CSC1=NP(=S)(SC)N(C)c2nc3n(c21)CCC3 (stereo not given) | inactive | 
Cc1ccc2c(c1)=C/C(=C\c1c(O)[nH]c(=O)[nH]c1=O)C(=O)N=2 | 1.58 µM (active) | 
CCN1CCN(c2ccc([N+](=O)[O-])cc2C#N)CC1 | inactive | 
Cc1ccc(-n2c(-c3ccc([N+](=O)[O-])cc3)nc3ccccc3c2=O)cc1 | 7.51 µM (active) | 
C[C@@]12CC[C@H]3[C@@H](CC[C@]4(O)C[C@H](O)CC[C@@]34C=O)[C@]1(O)CC[C@@H]2C1=CC(=O)OC1 | inactive | 
Cc1cccc2c(CCN)c[nH]c12 | inactive | 
Cc1nc2nc(C)c(CCC(=O)N3CCC4(CC3)OCCO4)c(C)n2n1 | inactive | 
O=C(Nc1cccc2ccccc12)N1CCC2(CC1)OCCO2 | inactive | 
O=C1NC(=O)N(c2ccccc2)C(=O)/C1=C/c1ccc([N+](=O)[O-])s1 | 22.4 µM (active) | 
c1ccc(Cc2nn3c(Cn4cnc5ccccc54)nnc3s2)cc1 | 2.24 µM (active) | 
O=C(Nc1cccc(OC(=O)N2CCCCC2)c1)N1CCOCC1 | inactive | 
N#Cc1ccc(Cn2cc(C(=O)c3ccco3)c3ccccc32)cc1 | inactive | 
N#CCCCl | inactive | 
CCOP(=O)(OCC)C(NC(=O)c1ccc(OC)cc1)C(Cl)(Cl)Cl (stereo not given) | inactive | 
c1ccc(CCCCN2CCC(c3ccccc3)CC2)cc1 | inactive | 
CC(=O)O[C@H]1CC[C@@]2(C)[C@@H](CC[C@H]3[C@H]2CC(=O)[C@]2(C)[C@@H]3C[C@@H](N3CC3)[C@H]2C(C)=O)C1 |  | 6.14% [at 13.5 µM] (inactive)
OC1/C(=C/c2ccc(C(F)(F)F)cc2)N2CCC1CC2 (stereo not given) | inactive | 
CN1[C@@H]2CC[C@H]1CC(OC(=O)c1cc(Cl)cc(Cl)c1)C2 (stereo not given in full) | inactive | 
O=c1[nH]c(=O)n(Cc2ccccc2)c(O)c1/C=N/Nc1c(F)c(F)c(F)c(F)c1F | inactive | 
N[C@H](C(=O)O)c1cc(=O)[nH]o1 | inactive | 
O=C(CCN1CCCCC1)NCC(=O)Nc1ccc(Br)cc1C(=O)c1ccccc1 | inactive | 

SMILES | Potency | activity, negative = inhibition
CC(C)(O)/C=C\C(=O)[C@](C)(O)[C@H]1[C@H](O)C[C@]2(C)[C@@H]3CC=C4[C@@H](C=C(O)C(=O)C4(C)C)[C@]3(C)C(=O)C[C@@]12C |  | 8.67% [at 13.5 µM] (inactive)
C[C@]12CC[C@@H]3C(=CCc4cc(O)ccc43)[C@@H]1CCC2=O | 0.501 µM (active) | 
O=C(CN1CCCCC1)Nc1ccc(Br)cc1C(=O)c1ccccc1Cl | inactive | 
CCCCC/C=C\C/C=C\C/C=C\CCCCCCC(=O)NCCO | inactive | 
CN(C)P(=S)(Nc1ccccc1)C(Cl)(Cl)Cl (stereo not given) | inactive | 
O=c1c2ccccc2nc(-c2ccccc2)n1-c1ccccn1 | inactive | 
CC1=C(C(=O)Nc2ccccc2)SCCO1 | inactive | 
Cc1ccc(N(C)C(=O)Oc2cccc3ccc(C)nc23)cc1 | inactive | 
c1cncc(CNCCc2c[nH]c3ccccc23)c1 | inactive | 
CN[C@@H]1C[C@H]2O[C@@](C)([C@@H]1OC)n1c3ccccc3c3c4c(c5c6ccccc6n2c5c31)C(=O)NC4 |  | -5.83% [at 13.5 µM] (inactive)
CCCCCCCCc1[se]c2ccccc2c1Br | inactive | 
Cc1ccc(-n2c(C)cc(/C=C3\C(=O)NC(=O)N(C)C3=O)c2C)cc1C | 17.8 µM (active) | 
CCNc1nc2[nH]c(=O)c3c(c2s1)OC(N)=C(C#N)C3c1cccs1 (stereo not given) | inactive | 
CS(=N)(=O)CC[C@H](N)P(=O)(O)O (stereo not given in full) |  | 4.42% [at 13.5 µM] (inactive)
CC(Cc1cccs1)NCc1ccc(Cl)cc1 (stereo not given) | inactive | 
O=NO | inactive and 11.2 µM (active) | 
CN1C2CC3CC1C(O3)C2O (stereo not given) | inactive | 
Cc1ncsc1CCCl | inactive | 
Cc1cccc(-n2c(O)c(/C=N/N3CCOCC3)c(=O)[nH]c2=S)c1 | inactive | 
COc1ccccc1-c1[se]c2ccccc2c1I | inactive | 
CCCCN1C2CCC1CC(OC(c1ccc(F)cc1)c1ccc(F)cc1)C2 (stereo not given) | inactive | 
OC(Cn1c2ccccc2c2ccccc21)C[n+]1ccccc1 (stereo not given) | inactive | 
BrC1C(Br)C(Br)C(Br)C(Br)C1Br (stereo not given) | 20 µM (active) | 
O=C1N=c2ccccc2=C/C1=C\c1c(O)[nH]c(=S)[nH]c1=O | 2.51 µM (active) | 
